# PubChem BioAssay (NCI)
# This is part of a sample that, as a whole, favours compounds with a hit. Of some 83,000 tested, about 20% had one in any assay.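 The endpoint reported here, percent growth, reads 100 for growth as untreated, 0 for no net growth and -100 for all cells dead.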 Values without a mark were called inactive. Calls of active or inactive are those of the source. Rule for the calls: active = growth percent below 10; inactive = the rest.
# Columns and labels:
# Experiment in all cases: NCI-60 one-dose screen, 48 h (100 = growth as untreated, 0 = no growth, -100 = all killed)
# Settings in all cases: 10 µM unless noted
# [1] = system: MOLT-4 leukemia
# [2] = system: RPMI-8226 leukemia
# [3] = system: OVCAR-8 ovarian
# [4] = system: OVCAR-5 ovarian
# [5] = system: OVCAR-4 ovarian
# [6] = system: SK-OV-3 ovarian
# [7] = system: IGROV1 ovarian
# [8] = system: OVCAR-3 ovarian
# [9] = system: HS 578T breast
# [10] = system: NCI/ADR-RES ovarian
# [11] = system: T-47D breast
# [12] = system: BT-549 breast
# [13] = system: MDA-MB-435 melanoma
# [14] = system: SW-620 colon
# [15] = system: MCF7 breast
# [16] = system: HCT-116 colon
# [17] = system: HCC-2998 colon
# [18] = system: KM12 colon
Structure (SMILES),growth [1],growth [2],growth [3],growth [4],growth [5],growth [6],growth [7],growth [8],growth [9],growth [10],growth [11],growth [12],growth [13],growth [14],growth [15],growth [16],growth [17] [%],growth [18]
N#C[Se]Cc1cc(-c2ccccc2)n(-c2ccc(S(N)(=O)=O)cc2)n1,-28.4% (active),-33.5% (active),6.01% (active),-42.6% (active),2.52% (active),-42.6% (active),-35.6% (active),-80.6% (active),-17.6% (active),35.4%,-1.52% (active),-34.6% (active),-28.8% (active),-18.4% (active),-26.1% (active),-59.4% (active),25.1,-78.9% (active)
ClC1=C(Cl)C(Cl)(C2(Cl)C(Cl)=C(Cl)C(Cl)=C2Cl)C(Cl)=C1Cl,-36.7% (active),-37.8% (active),0.392% (active),16.1%,-30.2% (active),87.1%,-33.3% (active),-77.4% (active),53.3%,4.66% (active),-45.4% (active),-12.3% (active),-50.9% (active),-52.8% (active),-40.9% (active),-73.4% (active),52.1,84.5%
CCOC(=O)CCC(NC(=O)C(Cc1ccc(N(CCCl)CCCl)cc1)NC=O)C(=O)OCC (centres undefined),5.13% (active),30.6%,44.5%,42.9%,61.4%,135%,67.2%,-17.4% (active),51.8%,67.2%,,69.6%,21.1%,51.5%,22.1%,61.5%,46.9,82.7%
CN1CCC(O)(c2ccc(F)cc2)C(C(=O)c2ccc(F)cc2)C1 (centres undefined),94.2%,-9.61% (active),102%,93.2%,102%,102%,96.3%,111%,101%,,94.7%,96%,110%,99%,85.3%,101%,101,105%
Cn1cc(-c2csc(-c3cn(CCN4CCOCC4)c4ccccc34)n2)c2cccnc21,29.9%,29.6%,29.5%,95.6%,64.2%,105%,61.8%,70%,78%,,2.94% (active),45.1%,65.1%,83.1%,30.7%,72.9%,99.2,56.5%
CN(C)C1C(=O)C(C(N)=O)=C(O)C2(O)C(=O)C3=C(O)c4c(O)cccc4C(C)(O)C3CC12.[Cl][Sb]([Cl])[Cl] (centres undefined),36.9%,15.4%,21.3%,143%,44.2%,76.9%,45.1%,38%,31.7%,56.9%,60.3%,15.5%,24.1%,34.7%,57.6%,11.9%,39.6,45.9%
OCc1ccc2c(c1)OCO2,91.9%,102%,95.7%,97%,101%,95.6%,106%,107%,97.1%,,86.4%,106%,102%,102%,93%,101%,102,103%
CCCOC(=O)N[C@H]1CCc2c(Br)c(OC)c(OC)c(OC)c2-c2ccc(SC)c(=O)cc21,10.7%,-9.16% (active),13.4%,36.7%,32.6%,40.8%,10.9%,-16.8% (active),1.06% (active),10.4%,51.5%,2.53% (active),-49.4% (active),15.3%,10%,-12.6% (active),16.2,-15.7% (active)
C=CCCCCCCCCC(=O)[O-].C=CCCCCCCCCC(=O)[O-].[Zn+2],103%,95.2%,96.6%,106%,115%,112%,105%,118%,105%,99.2%,,108%,100%,102%,108%,101%,107,94.3%
O=C(N/N=C\c1ccc(N(CCCl)CCCl)cc1)c1cccc([N+](=O)[O-])c1,89.7%,95.6%,63.4%,109%,87%,82.7%,76.8%,83.2%,64.2%,88.1%,,96%,105%,100%,79.9%,97%,101,93.6%
CCCCOc1ccc(C(N)Cc2ccccc2)cc1 (centres undefined),85.5%,80.5%,97.6%,95.9%,107%,114%,88.2%,102%,91%,105%,92.5%,101%,43.2%,87.5%,81.7%,86.4%,,98.5%
Cc1cccc(N2CCN(C(C)C#N)CC2)c1 (centres undefined),106%,104%,106%,103%,114%,102%,108%,109%,96.3%,,98.4%,92.4%,98.4%,,99.3%,108%,96.9,108%
Cc1ccc2c(C(C[N+](=O)[O-])c3cccs3)c(-c3ccccc3)[nH]c2c1 (centres undefined),16.2%,11.8%,33%,58.8%,38%,22.7%,31.4%,10.2%,-11.7% (active),11.7%,14.6%,33.8%,-31.1% (active),18.5%,17.8%,23.2%,40.3,21.4%
COc1cc(C=Nc2cc(Cl)cc(Cl)c2)ccc1N(CCCl)CCCl,58.9%,75%,90.5%,105%,99.5%,91.1%,56.7%,91.1%,93.5%,85.2%,95.4%,85.4%,95.5%,75.5%,84.2%,90.4%,,51.1%
CCC1(C)CC(CCNCc2ccccc2O)(c2ccc(C)cc2)CCO1 (centres undefined),101%,98.2%,103%,100%,100%,112%,95.6%,105%,104%,,103%,101%,100%,103%,97.3%,109%,117,107%
O=C1CC2(CC3(Cl)C(Cl)=C(Cl)C2(Cl)C3(Cl)Cl)C(=O)O1 (centres undefined),96.5%,105%,104%,94.4%,116%,112%,105%,114%,,101%,99.6%,107%,103%,113%,99.4%,91.1%,102,106%
N#CC1(c2ccccc2)CCN(Cc2ccccc2)CC1,107%,77%,104%,98%,113%,107%,115%,101%,96.3%,99.7%,100%,102%,95.2%,101%,110%,104%,,99.7%
CCCC[C@H](NC(=O)[C@H]1CCCN1C)C(=O)N(C)[C@H](C[C@@H](OC(C)=O)c1nc(C(=O)N[C@@H](Cc2ccccc2)C[C@H](C)C(=O)OCC)cs1)C(C)C,14.5%,16.6%,20%,32.7%,66.5%,17.2%,29.7%,8.32% (active),12.6%,7.13% (active),54.4%,-21.7% (active),-28.6% (active),22.1%,,,14.2,13.6%
